Screens: PubChem, Sanford-Burnham Center for Chemical Genomics
HIF-2a inh: inhibitors of HIF-2a; 786-0 RCC cells HIF-2a reporter, luciferase luminescence, overnight; 0.72% of 360,000 active; AID 624352; inhibition, % at 18.8 µM;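 active means inhibition of the luminescence signal of 40% or more relative to plate controls, in a single-dose primary screen at 18.75 µM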
KKLEB cytotox: reduces viability of KKLEB cystic fibrosis airway cells; KKLEB CF airway cells viability, ATPlite luminescence, overnight; hits give low values; cells stimulated with P. aeruginosa culture filtrate; activity change (cytotoxicity), % at 5 µM; 0.36% of 360,000 active;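 active means corrected activity change at or below -50% at 5 µM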
CF NFkB inh: blocks PAF-induced NF-kB reporter in cystic fibrosis cells | KKLEB NF-kB-GFP reporter, GFP fluorescence overnight | AID 588850 | inhibition, % at 5 µM | 0.86% of 360,000 active;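 active means at least 50% inhibition at 5 µM, scaled per plate between neutral and stimulator controls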;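 further: PAF is a Pseudomonas aeruginosa culture filtrate used as stimulus; plate controls were PAF-stimulated DMSO wells for no effect and unstimulated DMSO wells for full effect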
TRAIL sens C8: caspase-8 TRAIL sensitization. NB7+C8 cells + TRAIL, ATPlite viability luminescence. inhibition (viability loss, TRAIL sensitization), % at 10 µM. 1% of 360,000 active;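 active means compounds causing at least 50% loss of cell viability in the single-dose screen, relative to plate controls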
PPC-1+TRAIL kill: compounds killing PPC-1 cancer cells with TRAIL present (potentiator screen, no TRAIL-free arm); PPC-1 cells + TRAIL, ATPLite viability luminescence; cell killing (% activity), % at 4 µM or 5 µM; 0.41% of 220,000 active; AID 1443;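 active means cell killing above 50% in the first pass at 4 µM, then a duplicate retest at 5 µM averaging 50% or more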;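 further: plate controls were cells with TRAIL plus DMSO for no effect and medium-only wells lacking cells for full effect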
hiPSC survival: increases survival of single human iPS cells. survival enhancement, % at 20 µM. 0.044% of 360,000 active. hiPSC single-cell survival, ATPlite luminescence; 100% = ROCK inhibitor wells, 0% = DMSO; in the data active means survival enhancement above about 18%;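 further: cells exposed to compounds for 16 hours before the ATP read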
The depositor's hits bear a star; / = not tested or not shown. This is a sample that favours compounds with a hit; in the whole collection about 2.2% have one here.

SMILES	HIF-2a inh	KKLEB cytotox	CF NFkB inh	TRAIL sens C8	PPC-1+TRAIL kill	hiPSC survival
COC(=O)[C@]12CCCCC=C1N(Cc1ccc(Cl)cc1Cl)C(=O)[C@H](CC(=O)NCc1cccs1)C2	-7	/	/	3	/	0
COc1ccccc1C1NC(=O)NC(C)=C1C(=O)OC1CCCC(C)C1 (centres undefined)	18	11	12	8	/	0
COc1ccc(C2C(C(=O)N3CCN(c4ccccc4)CC3)c3ccccc3C(=O)N2C)cc1 (centres undefined)	17	-2	12	59*	43	2
C=CCn1c(C)cc(C(=O)COC(=O)c2ccc(N)c([N+](=O)[O-])c2)c1C	-232	-2	1	9	13	-2
O=c1c2cc(C(F)(F)F)ccc2sn1-c1ccccc1	-242	-10	51*	15	/	-3
CC(NC(=O)COC(=O)c1cc(NS(=O)(=O)c2ccc(Cl)c([N+](=O)[O-])c2)ccc1O)C1CC2CCC1C2 (centres undefined)	84*	4	-16	-3	24	16
C(=N\Nc1nncc2ccccc12)/c1ccccc1	-243	-1	-46	50*	27	-1
Nc1ncnc2c1ncn2C1O[C@H](CO)[C@@H](O)[C@@H]1O (some centres undefined)	15	-46	-3	12	/	1
COC(=O)c1sc2nc(-c3ccco3)ccc2c1N	-209	-15	-32	57*	14	-2
COc1ccc(-n2c(O)c(C=Nc3ccccc3)c3ccccc3c2=O)cc1	0	-52*	47	16	13	-1
Cc1cc(C(=O)N/N=C/c2ccc3c(c2)OCO3)c(C)n1-c1ccc(F)cc1	-37	-1	-17	-5	7	2
O=C1C(=O)c2ccccc2C(O)=C1CCCCl	1	-25	79*	68*	11	-1
CS(=O)(=O)c1ccc(Cl)c(NC(=O)CSc2nnc(-c3cccs3)n2N)c1	7	17	-11	-13	/	1
COc1cccc(/C=N/Nc2ccnc(=O)[nH]2)c1O	-116	-5	6	48*	/	0
CCc1nc(N)nc(N)c1-c1ccc(Cl)c(N=[N+]=[N-])c1	29	-19	17	83*	/	0
COc1ccccc1-c1cnc(C(O)c2cc(Cl)cc(Cl)c2)[nH]1 (centres undefined)	-5	7	-26	12	/	-2
CCOC(=O)c1c(C)[nH]c(C(=O)COC(=O)c2[nH]c(C)c(C(C)=O)c2C)c1C	13	7	-3	11	13	-2
O=C(Nc1ccc(NC(=O)c2cccs2)cc1)c1ccc2c(c1)OCO2	-3	-5	14	1	42	0
CCc1noc(C)c1C(=O)Nc1cc(S(=O)(=O)N2CCOCC2)ccc1OCC(F)(F)F	8	5	0	12	/	0
CCn1c(/N=C/c2ccccc2NS(=O)(=O)c2ccc(C)cc2)nc2ccccc21	14	-16	61*	-11	8	-2
COc1ccc(-c2nc(SCC(=O)N(CC(C)C)c3c(N)n(Cc4ccccc4)c(=O)[nH]c3=O)n[nH]2)cc1	-12	6	-5	51*	/	0
C=C1CCN([C@@H](CC(C)C)C(=O)NCCC(C)C)S(=O)(=O)c2ccccc21	4	0	-12	6	/	-3
CCc1ccc(C=C2SC(=S)N(CCCC(=O)Nc3ccc(C(=O)O)cc3)C2=O)cc1	51*	-12	6	10	/	-3
COc1cccc(-c2ccccc2C2=CC(=O)CC(C)(C)C2=O)c1	11	-3	0	10	/	0
CCOC(=O)c1sc(-c2ccc(F)cc2)cc1N	-342	7	-9	4	21	-3
SMILES	HIF-2a inh	KKLEB cytotox	CF NFkB inh	TRAIL sens C8	PPC-1+TRAIL kill	hiPSC survival
Cc1ccc(C2=Nc3ccccc3N=C(C(Cl)Cl)C2)cc1	-39	1	-22	54*	/	-5
O=Cc1cn(-c2ccccc2)nc1-c1ccc(F)cc1	-217	1	-26	3	/	0
CN=c1scc(-c2ccccc2F)n1/N=C/c1ccc[nH]1	92*	-55*	-17	88*	44	-6
CN(C)c1ccc(/C=N/NC(=O)c2ccco2)cc1	-96	-10	-2	66*	41	-3
Cc1cccc(C)c1NC(=O)Nc1nnc([C@H]2C[C@H](O)[C@@H](CO)O2)s1	14	-12	28	-18	/	0
O=C1CCC2(C(=O)O)Sc3ccccc3N12 (centres undefined)	6	-1	0	-12	14	21*
C=CSc1sc(Cl)c(N2CCOCC2)c1[N+](=O)[O-]	3	12	8	0	24	3
COc1cc(/C=C2/C(=O)c3cccc([N+](=O)[O-])c3C2=O)c(Br)cc1O	96*	-26	41	19	10	-1
O=C(Nc1ccc(Cl)cc1)Nc1ccc2c(c1)OCO2	-280	11	6	20	/	0
O=C(/C=C/c1ccccc1Cl)c1ccccc(=O)c1O	9	-22	-51	24	19	0
Cc1ccc(NC(=O)COC(=O)C2CCN(c3ccc(C(F)(F)F)cn3)CC2)cc1C	2	-10	7	-25	/	0
CC1CCCC(C)N1C(=O)COC(=O)c1cccs1 (centres undefined)	-9	5	-8	10	/	-2
O=C(CN(Cc1ccccc1)C(=O)CCC(=O)Nc1nccs1)NCC1CCCO1 (centres undefined)	10	2	-10	-10	/	0
Nc1cc2[nH]c(=O)c3ccccc3c2cc1Br	-27	7	-71	8	/	-1
CCOC(=O)C1(Cc2ccc(OC)cc2)CCN(C(=O)[C@@H]2CCCN2C(C)=O)CC1	-94	-5	9	2	2	-1
COc1ccc(N(C(=O)c2cnccn2)C(C(=O)NC2CCCCC2)c2ccc(Cl)cc2)cc1 (centres undefined)	8	-6	10	0	/	-1
CSCCC(NC(=O)c1ccco1)C(=O)N1CCCC(C(F)(F)F)C1 (centres undefined)	8	9	-1	7	/	0
CCN(CC)c1ccc2c(Cl)c(Br)c(=O)oc2c1	88*	-12	37	12	39	-5
CC(Cc1ccccc1)N1C(=O)c2cccc([N+](=O)[O-])c2C1=O (centres undefined)	-34	-1	-23	-15	/	0
CCCOc1ccc(/C(CC)=N/NC(=O)C2(C)CC2(Br)Br)cc1 (centres undefined)	2	-52*	34	2	24	0
O=C(/C=C/c1ccccc1)c1ccc(NC2=NCCCS2)cc1	-177	-22	19	24	27	-3
CCOC(=O)c1ccc(N/C=C/C(=O)c2ccco2)cc1	-267	2	2	51*	26	-3
CCOC(=O)c1sc2nc(-c3cccnc3)ccc2c1N	-331	-12	-34	59*	42	-1
CCN1CCN(c2ccc(S(=O)(=O)N3CCCCC3)cc2NC(=O)c2ccc(F)cc2)CC1	9	-10	9	-10	1	-2
